Assay results from PubChem BioAssay (NCATS).
Records with an inconclusive call do not appear. Active and inactive are the calls of the source. Calls follow the shape of the dose curve; as a rule, active = well fitted inhibition curve with a large enough effect; inconclusive = small, poorly fitted or top-dose-only effect; inactive = flat fitted curve, though single readings scatter. Peptide text beside a SMILES is read from it.

Tested on: 3D7
Test: qHTS profiling for inhibitors of Plasmodium falciparum proliferation (AID 504749); also: nearly all actives have a fitted effect of over 60% in size;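 as to activity, negative = inhibition: 0% = DMSO vehicle and full inhibition = artemisinin control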
Conditions: P. falciparum in erythrocytes, SYBR Green DNA, 72 h; series mostly up to 12.8 µM; activity, negative = inhibition: at the top concentration
Procedure, shortened: (§1)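 Infected RBCs, 0.3% parasitemia/2.5% Hct final; cpd 72 h, 37 C, 5% CO2; lysis buffer with saponin/triton/SYBR Green I, o/n RT dark; FI 485/535; norm. to artemisinin (0.29 uM) and DMSO.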
Potency is read from the fitted curve at half-maximal effect.

activity, negative = inhibition, inactive:
CC(=O)[C@]1(O)CCC2C3C=C(Cl)C4=CC(=O)C5CC5[C@@]4(C)C3CC[C@]21C (stereo partly drawn) 2.86% [at 28.7 µM], CC(=O)N[C@@H]1C(O)OC(CO)C(O)C1O (stereo partly drawn) 2.73% [at 28.7 µM], C/C1=C2N=C(/C=C3N=C(/C(C)=C4\[N-]C(C)(C5N=C1C(C)(CCC(=O)NCC(C)OP(=O)([O-])O[C@H]1C(O)C(n6cnc7cc(C)c(C)cc76)O[C@@H]1CO)C5CC(N)=O)C(C)(CC(N)=O)C4CCC(N)=O)C(C)(CC(N)=O)C\3CCC(N)=O)C(C)(C)C/2CCC(N)=O.[CH2-]C1OC(n2cnc3c(N)ncnc32)C(O)C1O.[Co] (stereo partly drawn) -20% [at 28.7 µM], O=C1OC(CO)C(O)C(O)C1O (stereo not drawn) 6.95% [at 28.7 µM], CNC1C(OC2C(O[C@@H]3C(O)C(O)[C@@H](N=C(N)N)C(O)C3N=C(N)N)OC(C)[C@@]2(O)CO)OC(CO)C(O)C1O (stereo partly drawn) 0.337% [at 28.7 µM], Nc1nc2ncc(CNc3ccc(C(=O)NC(CCC(=O)O)C(=O)O)cc3)nc2c(=O)[nH]1 (stereo not drawn) 10.3% [at 28.7 µM]

Potency, active:
COc1cc(C2c3cc4c(cc3C(O[C@@H]3OC5COC(c6cccs6)OC5C(O)C3O)C3COC(=O)C23)OCO4)cc(OC)c1O (stereo partly drawn) 2000 nM

Tested on: 7G8
Test: as above
Conditions: P. falciparum in erythrocytes, SYBR Green DNA, 72 h; series mostly up to 12.8 µM; activity, negative = inhibition: at the top concentration
Procedure, shortened: as §1

activity, negative = inhibition, inactive:
CN(C)CCCOC1C(C(O)CO)OC2OC(C)(C)O[C@@H]21 (stereo partly drawn) -1.03% [at 28.7 µM], CCC(C)C(=O)OC1CCC=C2C=CC(C)C(CCC3CC(O)CC(=O)O3)[C@@H]21 (stereo partly drawn) -22.6% [at 28.7 µM], CN1CC(=O)N=C1N -4.1% [at 28.7 µM], CC(C)C1CCC(C(=O)NC(Cc2ccccc2)C(=O)O)CC1 (stereo not drawn) -14.2% [at 28.7 µM], CCC(CCC(C)C1CCC2C3CC=C4CC(O)CC[C@@]4(C)C3CC[C@@]12C)C(C)C (stereo partly drawn) -5.18% [at 28.7 µM], C[C@]12CCC(=O)C=C1CCC1C2C(=O)C[C@]2(C)C1CC[C@]2(O)C(=O)CO (stereo partly drawn) -0.529% [at 28.7 µM], OCC1O[C@H](OC2C(CO)O[C@@](O)(CO)C2O)C(O)C(O)C1O (stereo partly drawn) -0.669% [at 28.7 µM], CC1(C)OC2CC(=O)OC[C@@]23C1CC(=O)[C@]1(C)C3CC[C@@]2(C)C(c3ccoc3)OC(=O)C3O[C@@]321 (stereo partly drawn) 7.34% [at 28.7 µM], COC(=O)C(Cc1ccccc1)NC(=O)C(N)CC(=O)O (stereo not drawn) (H-Asp-Phe-OMe; configuration not given here) -8.46% [at 28.7 µM], C[C@]12C=CC(=O)C=C1CCC1C2C(O)C[C@]2(C)C1CC[C@]2(O)C(=O)CO (stereo partly drawn) -27.9% [at 28.7 µM], CC1(C)S[C@H]2C(NC(=O)[C@@H](N)c3ccc(O)cc3)C(=O)N2[C@@H]1C(=O)O (stereo partly drawn) -3.93% [at 28.7 µM], CC(C)=CCC[C@](C)(O)C1CC=C(C)CC1 (stereo partly drawn) -16.9% [at 28.7 µM], C[C@]1(c2ccccc2)OC(C(=O)O)=CC1=O 7.39% [at 28.7 µM], CC(=O)N[C@H](CC(C)C)C(=O)O 2.32% [at 28.7 µM], COc1ccc2cc(C(C)CO)ccc2c1 (stereo not drawn) -2.01% [at 28.7 µM], CC1CCC(C(C)C)C(=O)C1 (stereo not drawn) 9.14% [at 28.7 µM], CNC1CC(N)[C@H](O)[C@@H](O[C@@H]2OC(CO)C3OC4(OC(C(N)CO)C(O)C(O)C4O)O[C@@H]3[C@H]2O)C1O (stereo partly drawn) 12% [at 28.7 µM], CCCC(=O)O[C@]1(C(=O)CO)CCC2[C@@H]3CCC4=CC(=O)CC[C@]4(C)C3C(O)C[C@]21C (stereo partly drawn) 12% [at 28.7 µM], C/C1=C2N=C(/C=C3N=C(/C(C)=C4\[N-]C(C)(C5N=C1C(C)(CCC(=O)NCC(C)OP(=O)([O-])O[C@H]1C(O)C(n6cnc7cc(C)c(C)cc76)O[C@@H]1CO)C5CC(N)=O)C(C)(CC(N)=O)C4CCC(N)=O)C(C)(CC(N)=O)C\3CCC(N)=O)C(C)(C)C/2CCC(N)=O.[CH2-]C1OC(n2cnc3c(N)ncnc32)C(O)C1O.[Co] (stereo partly drawn) -15.1% [at 28.7 µM], O=C1OC(CO)C(O)C(O)C1O (stereo not drawn) 0.184% [at 28.7 µM], CNC1C(OC2C(O[C@@H]3C(O)C(O)[C@@H](N=C(N)N)C(O)C3N=C(N)N)OC(C)[C@@]2(O)CO)OC(CO)C(O)C1O (stereo partly drawn) 2.25% [at 28.7 µM], Nc1nc2ncc(CNc3ccc(C(=O)NC(CCC(=O)O)C(=O)O)cc3)nc2c(=O)[nH]1 (stereo not drawn) 9.38% [at 28.7 µM]

Potency, active:
NC(C(=O)O)[C@@H]1CC(Cl)=NO1 (stereo partly drawn) 631 nM, COC1C=CO[C@@]2(C)Oc3c(C)c(O)c4c(O)c(c5c(nc6cc(C)ccn65)c4c3C2=O)NC(=O)/C(C)=C\C=CC(C)C(O)[C@@H](C)C(O)C(C)[C@@H](OC(C)=O)C1C (stereo partly drawn) 3160 nM, CO[C@]12C(COC(N)=O)C3=C(C(=O)C(C)=C(N)C3=O)N1CC1NC12 (stereo partly drawn) 708 nM, COC1C=CO[C@@]2(C)Oc3c(C)c(O)c4c(O)c(c(C=NN5CCN(C)CC5)c(O)c4c3C2=O)NC(=O)/C(C)=C\C=CC(C)C(O)[C@@H](C)C(O)C(C)[C@H](OC(C)=O)C1C (stereo partly drawn) 112 nM, COc1cc(C2c3cc4c(cc3C(O[C@@H]3OC5COC(c6cccs6)OC5C(O)C3O)C3COC(=O)C23)OCO4)cc(OC)c1O (stereo partly drawn) 631 nM

Tested on: AA1029
Test: as above
Conditions: P. falciparum in erythrocytes, SYBR Green DNA, 72 h; series mostly up to 12.8 µM; activity, negative = inhibition: at the top concentration
Procedure, shortened: as §1

activity, negative = inhibition, inactive:
CN(C)CCCOC1C(C(O)CO)OC2OC(C)(C)O[C@@H]21 (stereo partly drawn) 8.22% [at 28.7 µM], CCC(C)C(=O)OC1CCC=C2C=CC(C)C(CCC3CC(O)CC(=O)O3)[C@@H]21 (stereo partly drawn) -1.66% [at 28.7 µM], CC(=O)OC1CCC2C3CCc4cc(O)ccc4C3CCC12C (stereo not drawn) 6.84% [at 28.7 µM], CC[C@@]12CCCN3CCc4c(n(c5ccccc45)[C@](O)(C(=O)OC)C1)C32 (stereo partly drawn) -9.39% [at 28.7 µM], CN1CC(=O)N=C1N 3.2% [at 28.7 µM], OCC1OC([S-])[C@H](O)C(O)C1O.[Au+] (stereo partly drawn) -3.89% [at 28.7 µM], CC(C)C1CCC(C(=O)NC(Cc2ccccc2)C(=O)O)CC1 (stereo not drawn) 0.0752% [at 28.7 µM], CCC(CCC(C)C1CCC2C3CC=C4CC(O)CC[C@@]4(C)C3CC[C@@]12C)C(C)C (stereo partly drawn) 3.18% [at 28.7 µM], C[C@]12CCC(=O)C=C1CCC1C2C(=O)C[C@]2(C)C1CC[C@]2(O)C(=O)CO (stereo partly drawn) 6.81% [at 28.7 µM], OCC1O[C@H](OC2C(CO)O[C@@](O)(CO)C2O)C(O)C(O)C1O (stereo partly drawn) 1.24% [at 28.7 µM], CC1(C)OC2CO[C@]3(COS(N)(=O)=O)OC(C)(C)OC3C2O1 (stereo partly drawn) 7.42% [at 28.7 µM], CC1(C)OC2CC(=O)OC[C@@]23C1CC(=O)[C@]1(C)C3CC[C@@]2(C)C(c3ccoc3)OC(=O)C3O[C@@]321 (stereo partly drawn) 11.3% [at 28.7 µM], CCOC(=O)C1=CC(OC(CC)CC)C(NC(C)=O)C(N)C1 (stereo not drawn) 2.76% [at 28.7 µM], COC(=O)C(Cc1ccccc1)NC(=O)C(N)CC(=O)O (stereo not drawn) (H-Asp-Phe-OMe; configuration not given here) -7.68% [at 28.7 µM], C[C@]12C=CC(=O)C=C1CCC1C2C(O)C[C@]2(C)C1CC[C@]2(O)C(=O)CO (stereo partly drawn) 2.34% [at 28.7 µM], CC1(C)S[C@H]2C(NC(=O)[C@@H](N)c3ccc(O)cc3)C(=O)N2[C@@H]1C(=O)O (stereo partly drawn) 5.8% [at 28.7 µM], CC(C)=CCC[C@](C)(O)C1CC=C(C)CC1 (stereo partly drawn) -7.69% [at 28.7 µM], C[C@]1(c2ccccc2)OC(C(=O)O)=CC1=O 7.42% [at 28.7 µM], CC(=O)N[C@H](CC(C)C)C(=O)O -4.37% [at 28.7 µM], COc1ccc2cc(C(C)CO)ccc2c1 (stereo not drawn) 0.241% [at 28.7 µM], CC1CCC(C(C)C)C(=O)C1 (stereo not drawn) 8.12% [at 28.7 µM], CNC1CC(N)[C@H](O)[C@@H](O[C@@H]2OC(CO)C3OC4(OC(C(N)CO)C(O)C(O)C4O)O[C@@H]3[C@H]2O)C1O (stereo partly drawn) -2.26% [at 28.7 µM], CCCC(=O)O[C@]1(C(=O)CO)CCC2[C@@H]3CCC4=CC(=O)CC[C@]4(C)C3C(O)C[C@]21C (stereo partly drawn) 2% [at 28.7 µM], CC(=O)[C@]1(O)CCC2C3C=C(Cl)C4=CC(=O)C5CC5[C@@]4(C)C3CC[C@]21C (stereo partly drawn) 3.04% [at 28.7 µM], CC(=O)N[C@@H]1C(O)OC(CO)C(O)C1O (stereo partly drawn) 8.69% [at 28.7 µM], C/C1=C2N=C(/C=C3N=C(/C(C)=C4\[N-]C(C)(C5N=C1C(C)(CCC(=O)NCC(C)OP(=O)([O-])O[C@H]1C(O)C(n6cnc7cc(C)c(C)cc76)O[C@@H]1CO)C5CC(N)=O)C(C)(CC(N)=O)C4CCC(N)=O)C(C)(CC(N)=O)C\3CCC(N)=O)C(C)(C)C/2CCC(N)=O.[CH2-]C1OC(n2cnc3c(N)ncnc32)C(O)C1O.[Co] (stereo partly drawn) -6.8% [at 28.7 µM], O=C1OC(CO)C(O)C(O)C1O (stereo not drawn) 12.4% [at 28.7 µM], CNC1C(OC2C(O[C@@H]3C(O)C(O)[C@@H](N=C(N)N)C(O)C3N=C(N)N)OC(C)[C@@]2(O)CO)OC(CO)C(O)C1O (stereo partly drawn) 6.77% [at 28.7 µM], Nc1nc2ncc(CNc3ccc(C(=O)NC(CCC(=O)O)C(=O)O)cc3)nc2c(=O)[nH]1 (stereo not drawn) 8.52% [at 28.7 µM]

Potency, active:
NC(C(=O)O)[C@@H]1CC(Cl)=NO1 (stereo partly drawn) 1000 nM, COC1C=CO[C@@]2(C)Oc3c(C)c(O)c4c(O)c(c5c(nc6cc(C)ccn65)c4c3C2=O)NC(=O)/C(C)=C\C=CC(C)C(O)[C@@H](C)C(O)C(C)[C@@H](OC(C)=O)C1C (stereo partly drawn) 12600 nM, CO[C@]12C(COC(N)=O)C3=C(C(=O)C(C)=C(N)C3=O)N1CC1NC12 (stereo partly drawn) 2000 nM, COC1C=CO[C@@]2(C)Oc3c(C)c(O)c4c(O)c(c(C=NN5CCN(C)CC5)c(O)c4c3C2=O)NC(=O)/C(C)=C\C=CC(C)C(O)[C@@H](C)C(O)C(C)[C@H](OC(C)=O)C1C (stereo partly drawn) 2000 nM, COc1cc(C2c3cc4c(cc3C(O[C@@H]3OC5COC(c6cccs6)OC5C(O)C3O)C3COC(=O)C23)OCO4)cc(OC)c1O (stereo partly drawn) 2240 nM
